Assay results published in PMC12136788.
Residue numbers refer to the chain shown, from its start. In all, about 24,000 sequences were measured (“enrichment r”: median about 0.99, highest 2% from about 3.7 on). The sample as a whole holds a higher share of the highest values than the screen did.

T1: UNK ZnF1-3 (human, UniProt Q9C0B0 31-174)
T1 sequence: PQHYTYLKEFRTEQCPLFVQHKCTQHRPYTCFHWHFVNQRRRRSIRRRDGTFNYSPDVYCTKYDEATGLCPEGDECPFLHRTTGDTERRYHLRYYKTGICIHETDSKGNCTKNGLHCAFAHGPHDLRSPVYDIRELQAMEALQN

B1: chr14:89307221:89307222:+_ENSG00000165533_ENST00000346301|hu_mus|hu_hu_hu_mus_False|18_78 (ssRNA)
RNA: GGGAGUUCUACAGUCCGACGAUCUCCUGUUUGGUUAGUGCCAGGGAGCUUCAAAGACGUUCCAGGGCGUGGGACCUGAGCAAUAGCAUUUUCAUCCAGGAUCAUUUCAGCAAUUCCUUCCUGAUCUACAUCAAUUUCAUCUAUCAACAGAGGAUUGAGCAUCA
B2: chr7:7679991:7679992:-_ENSG00000106399_ENST00000396682|hu_hu|hu_hu_hu_mus_False|68_88 (ssRNA)
RNA: GGGAGUUCUACAGUCCGACGAUCUGGGAUGAAUCUUUUCCAGCUUCCCUACGAAGCACACGGGCCGGUCGAUGAAUUGUGGUAACAUGCUGGCGUUGACGCGCGCUUUGGGGAGCUGCAUUAUGUCCUCCAUGAUUCUGCCGCCAACAGAGGAUUGAGCAUCA
B3: 96788939_96789059_3507_CDS_ENSG00000066739_ENST00000359933|human|control|control (ssRNA)
RNA: GGGAGUUCUACAGUCCGACGAUCACAAACAUCUUUCAAGGAAUGAGCACCUCCUUCCUCUUCCUCCUGGUAGUGACCAUCAUUCUCCUCUUCUUCUUCAGCUGCAAUUCUCUCCAAAAUGGAAUGCAUGGCUGGUGGAUUUAUCAACAGAGGAUUGAGCAUCA
B4: chr9:74900086:74900087:+_ENSMUSG00000007656_ENSMUST00000169492|mus_mus|motif|central (ssRNA)
RNA: GGGAGUUCUACAGUCCGACGAUCUUGUCCCAAGUGAGGAUACCUUGCCUUUAACUUUGCUUCUUCAGCUUUCUCUGGACGGGUUACUUUAUCUUCCAUUUCCUUUUGCUCCUCCGCAGACGCUGCCUCGGGGACUUCCGCGGACAACAGAGGAUUGAGCAUCA
B5: chr3:139236485:139236486:-_ENSG00000114115_ENST00000232219|hu_mus|FALSE|FALSE (ssRNA)
RNA: GGGAGUUCUACAGUCCGACGAUCCUGAAGACCAAGGUUAUCUCCUCGGGCUGUUCGGGCUGCUCAGUGUACUUUCUUAAACACUUGCUUGCAGAUCACACCCUCAGCUCUCAUUUCCAGGUGAAGUUCAUCACCCUCGAUCCACAACAGAGGAUUGAGCAUCA
B6: 133975656_133975776_5164_3pUTR_ENSG00000205060_ENST00000378509|human|control|control (ssRNA)
RNA: GGGAGUUCUACAGUCCGACGAUCCAUUUCUCUGUCCGUUUAGGUCAAUGCCAACUGGUCCACCAGUGAACAUGUCCACCGGCCCUGAGCUAACUCAUUGGUUUAUUAUUCCUGACCUAAGGUGUUUUACUUCCCCUCUCCAUACAACAGAGGAUUGAGCAUCA
B7: chr1:39494447:39494448:+_ENSG00000168653_ENST00000372967|hu_mus|hu_hu_hu_mus_False|18_98 (ssRNA)
RNA: GGGAGUUCUACAGUCCGACGAUCGCACCGAGCGGCGAUCUUGUAGGGCUGUUCUGCGCUUAGGAACAUAAAGUGCCGGUCCAGGCUGAUGCCCAGCUUUUUCUGUAUGUCAAGGAAAGGCAUGGCCCUGCAGUGCCCUUGUCACAACAGAGGAUUGAGCAUCA
B8: chr20:43533646:43533647:+_ENSG00000166913_ENST00000353703|hu_hu|motif|central (ssRNA)
RNA: GGGAGUUCUACAGUCCGACGAUCGAAAUUUAGUGCCAGACCAAGACGAAUUGGGUGUGUAGGCUGCAUUUCUUUCUUACGGAUUUCAAAUGCUUCCUGGUAAGCCUGCUGGGAGUUCGACACAGUGGUUUGUUUGUUGUCUCCCAACAGAGGAUUGAGCAUCA
B9: chr11:77340908:77340909:-_ENSG00000074201_ENST00000525064|hu_hu|hu_hu_hu_mus_True|8_8 (ssRNA)
RNA: GGGAGUUCUACAGUCCGACGAUCGUUUGGAUCCCUGGACACCGCAUGUAAACUAAUGGUGGGGUAUUCCAGUGAGAAUCCUAAUCCCGAACCAUCUAACCAGGACAGGCGGCUCUCCGCGAUGUAAAGGGUACCAGUGCCGAGCAACAGAGGAUUGAGCAUCA
B10: 135097835_135097955_579_3pUTR_ENSMUSG00000040731_ENSMUST00000036125|mouse|control|control (ssRNA)
RNA: GGGAGUUCUACAGUCCGACGAUCAAGUCCAUGUUGGAGCCACGCAGAGGAGGGCCAUCUCGAAAGCGACUCCCCAUUGGAGGGCCUGCUCGCCGGUCCCCAGGGCGACUGCCCCCCCUACCCCCUAAGAAGUCAUCCCUGUAGCAACAGAGGAUUGAGCAUCA
B11: chr18:9954606:9954607:+_ENSG00000101558_ENST00000400000|hu_mus|FALSE|FALSE (ssRNA)
RNA: GGGAGUUCUACAGUCCGACGAUCCCAUUUCCCCCACAGAAAACCUCUUGGCAUUUCCUGAAUGAGUGGGAUUAGCAAUCUAAAUAAAUCAUAUUUCAAGAGGUAACAGCAACAGAUAAAAUUUAAAGGAAUUAUUAAAAUAACCAACAGAGGAUUGAGCAUCA
B12: 104554200_104554320_324_3pUTR_ENSMUSG00000032621_ENSMUST00000074616|mouse|control|control (ssRNA)
RNA: GGGAGUUCUACAGUCCGACGAUCAUCAGAUCCAUACAAAGAAACAAAUAAGAAGAACAUAAGGCUUUCCUUUUAUCCUGCUCUAUUAGGAAAAAUAAAAGUGAGCAAAACUUCAAAGACUAACAAUCUCAUUAAUGGAACAUUCAACAGAGGAUUGAGCAUCA
B13: chr3:57569730:57569731:-_ENSG00000168374_ENST00000303436|hu_mus|FALSE|FALSE (ssRNA)
RNA: GGGAGUUCUACAGUCCGACGAUCAUAUUCUACUGUUUCCACAUUAAAACCAAUGGUAGGAAUGGUGGUGACUAUUUCCCCUAAUUUCAGUUUAUACAGAAUUGUCGUCUUGCCAGCAGCAUCCAAUCCAACCAUCAAAAUGCGCAACAGAGGAUUGAGCAUCA
B14: chr2:73656703:73656704:-_ENSMUSG00000027104_ENSMUST00000100009|mus_hu|FALSE|FALSE (ssRNA)
RNA: GGGAGUUCUACAGUCCGACGAUCAAGAAAUGGAAGUGGGAAGAAAGAUUCAGUAACACCCCCAUUUAUUAAAACACCAGCAAAUUAAAAGUGAAAUAAAUCACAAUGAAUUAUAAUACAAUUUACACAUUGAGCACAGAAAAACAACAGAGGAUUGAGCAUCA
B15: chr19:16212804:16212805:+_ENSG00000167460_ENST00000300933|hu_mus|hu_hu_hu_mus_False|48_58 (ssRNA)
RNA: GGGAGUUCUACAGUCCGACGAUCAACAAUUCUGGAGUGAAGGAAAGAUGUAACAUGGAACAGCAUUAAAGCUCAGUAUUACUAUAUGUGGGUAAUUAUGAUCACCCCAGCAUUCUCGCUUGGAAUGCUUAAAGACAAUCUGUUCAACAGAGGAUUGAGCAUCA
B16: 54572216_54573035_2393_CDS_ENSG00000067248_ENST00000251636|human|control|control (ssRNA)
RNA: GGGAGUUCUACAGUCCGACGAUCAUCUUCAAGAUGAAAAACCUCAACAGGAUAACUUCUUCCUGAAAUUCUGAGAAUGGGGCAGUGUGUGAAAUAUGUAGAAAAUUUUUCGCUGUCCACAGUGGCACUCAUUAGAAUCAAGUGCAACAGAGGAUUGAGCAUCA
B17: chr18:9954606:9954607:+_ENSG00000101558_ENST00000400000|hu_hu|FALSE|FALSE (ssRNA)
RNA: B11 RNA with C24A, A26C, U27A, C30U, C36A, A37G, A41U, A129G
B18: chr12:493273:493274:-_ENSG00000073614_ENST00000399788|hu_mus|hu_hu_hu_mus_False|48_58 (ssRNA)
RNA: GGGAGUUCUACAGUCCGACGAUCUUUUCUCUCCACCACAGGGAUCUUCAAUGUAGAUCCUUGAAGUUCCCAAAAUUUUGCUAGUUGAUCCAAGAAAUCCAAUCUUACUCUAGUCAUUGCCUCAAGUUCAUUCAGGCGCUGGACCAACAGAGGAUUGAGCAUCA
B19: chr19:16212804:16212805:+_ENSG00000167460_ENST00000300933|hu_mus|hu_hu_hu_mus_False|8_78 (ssRNA)
RNA: GGGAGUUCUACAGUCCGACGAUCAACAAUUCUGGAGUGAAGGAAAGAUGUAACAUGCAAUUAAUUAAAAGCUCAGUCAGAAGGCACAUGGGCAACAAUGAUCACCCCAGCAUUCUCGCUUGGAAUGUGCUUGAGAAAUCUGUUCAACAGAGGAUUGAGCAUCA
B20: 36138064_36138184_3590_3pUTR_ENSG00000100320_ENST00000405409|human|control|control (ssRNA)
RNA: GGGAGUUCUACAGUCCGACGAUCAAAGCAAAAGCAAAAUCCUCCCUGCCCCCAUUCCCUAGAACUGUGAAAGCCCGCAUCCCAUUCCCCGCUCCUCUAACUAAAAUAUUUAUAUACAUACAACAAAAAUUGUCUUAACAGCAACAACAGAGGAUUGAGCAUCA
B21: chr3:75345182:75345183:-_ENSMUSG00000027835_ENSMUST00000161137|mus_hu|FALSE|FALSE (ssRNA)
RNA: GGGAGUUCUACAGUCCGACGAUCAUGUGGUCUCAGCUUCAUUCUUCAUCUCUUCCAUUGUCAUCCUCAUUCAAAAGCCAACUACAGUUGAAAAAGCAGUGCUAAAAUGCAGAGGAAUCUUCAUUCACUGCAAUAUUUCUUCUCCAACAGAGGAUUGAGCAUCA
B22: chr9:42776432:42776433:-_ENSMUSG00000059495_ENSMUST00000165665|mus_hu|FALSE|FALSE (ssRNA)
RNA: GGGAGUUCUACAGUCCGACGAUCUAACAAAUUUAUAGUCAAGAAAAUAAAAUUUGCUUUCCUCUCCCACCCAAAUCCCAACCCUCAAUAGAAAAGACGACAAUGGAAGAAAACACACCCAUUUUCAAGUGCCUGCUAUUUAGUCAACAGAGGAUUGAGCAUCA

Target: T1, UNK ZnF1-3
Assay: nsRBNS (natural sequence RNA bind-n-seq); RBNS binding buffer (assumed for nsRBNS): 25 mM Tris pH 7.5, 150 mM KCl, 3 mM MgCl2, 0.01% Triton X-100, 500 ug/ml BSA, 20 U/ml SUPERase-In, 4 C; UNK is unkempt and MSI1 is Musashi-1; names of the RNAs are library labels; protein concentration not given here; high values mean tight binding

Going from B1 to B2, the binding signal falls from 0.843 enrichment R to 0.498 enrichment R.

Going from B3 to B4, the binding signal falls from 1 enrichment R to 0.353 enrichment R.

Going from B5 to B6, the binding signal falls from 0.756 enrichment R to 0.604 enrichment R.

First: B7
Second: B8
The binding signal of the first is lower: 0.479 enrichment R for the first, 0.731 enrichment R for the second.

Going from B9 to B10, the binding signal falls from 1.2 enrichment R to 0.982 enrichment R.

Going from B11 to B12, the binding signal falls from 4.49 enrichment R to 0.765 enrichment R.

Compared with B13, B14 is higher in binding signal: 0.905 enrichment R for the first, 4.55 enrichment R for the second.

Compared with B15, B16 is higher in binding signal: 0.913 enrichment R for the first, 1.16 enrichment R for the second.

Compared with B17, B18 is lower in binding signal: 3.36 enrichment R for the first, 0.927 enrichment R for the second.

Going from B19 to B20, the binding signal rises from 1.42 enrichment R to 3.79 enrichment R.

Going from B21 to B22, the binding signal rises from 1.23 enrichment R to 4.14 enrichment R.
